# Measurements from PubChem BioAssay (NCI).
# Values joined by “and” are separate entries in the source; they are usually repeats but may differ in a detail not shown here. Equal values may be shown once. Compounds without any hit were thinned out: in the full panel of roughly 79,000, 15% have a hit. More than one record can exist for a structure, and the calls need not agree. Active and inactive are the calls of the source. No stated cut-off is given here; in the data, active means growth inhibition above about 70%; inactive means the rest.
# Columns and labels:
# [1] = NCI Yeast Anticancer Drug Screen. Data for the rad50EPP+ strain (AID 151);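 further: 0% = growth of vehicle-treated control cultures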; settings: S. cerevisiae rad50 mutant strain, stronger effect = higher value
# Outline: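 Exposing the rad50EPP+ strain to each compound, growth was compared with vehicle-only cultures to give inhibition.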
# [2] = NCI Yeast Anticancer Drug Screen. Data for the mgt1 strain (AID 153); settings: S. cerevisiae mgt1 mutant growth inhibition, stronger effect = higher value
# Outline: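 Genetically defined yeast (mgt1) treated with compound; inhibition of growth expressed against vehicle-treated controls.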
# [3] = NCI Yeast Anticancer Drug Screen. Data for the rad50 strain (AID 155);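 further: 0% = growth of vehicle-only cultures of the same strain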; settings: S. cerevisiae rad50 strain growth inhibition, stronger effect = higher value
# Outline: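 Inhibition values express reduced yeast growth in compound-treated cultures relative to vehicle-treated controls.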
# [4] = NCI Yeast Anticancer Drug Screen. Data for the mec2-1 strain (AID 157); settings: S. cerevisiae mec2-1 strain, stronger effect = higher value
# Outline: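 Readout is yeast growth inhibition, normalised to vehicle-treated controls, in the mec2-1 strain exposed to compound.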
# [5] = NCI Yeast Anticancer Drug Screen. Data for the sgs1 mgt1 strain (AID 161);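 further: 0% = growth of cultures given vehicle only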; settings: S. cerevisiae sgs1 mgt1 strain, stronger effect = higher value
# Outline: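 This yeast growth screen uses a strain with defined DNA-repair lesions; compound-treated growth is compared with vehicle-treated growth.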
# [6] = NCI Yeast Anticancer Drug Screen. Data for the CLN2oe strain (AID 163);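 further: 0% = growth of vehicle-only control cultures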; settings: S. cerevisiae CLN2oe strain, stronger effect = higher value
# Outline: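 Values reflect how much compound exposure reduced yeast growth, referenced to vehicle-exposed cells. Assay organism is a strain with a defined genetic change affecting cell-cycle control.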
# [7] = NCI Yeast Anticancer Drug Screen. Data for the cln2 rad14 strain (AID 165);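 further: 0% = growth equal to vehicle treated cultures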; settings: S. cerevisiae cln2 rad14 strain, stronger effect = higher value
# Outline: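 Relative to vehicle controls, growth inhibition of compound-treated cln2 rad14 yeast was recorded.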
# [8] = NCI Yeast Anticancer Drug Screen. Data for the bub3 strain (AID 167); settings: S. cerevisiae bub3 mutant strain, stronger effect = higher value
# Outline: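 Steps: expose the mutant yeast strain to compound; grow alongside vehicle-treated cultures; measure growth; express inhibition against the vehicle cultures.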
# [9] = NCI Yeast Anticancer Drug Screen. Data for the wt2 strain (AID 169);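 further: 0% = growth of vehicle-treated yeast cultures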; settings: S. cerevisiae wt2 strain growth inhibition, stronger effect = higher value
# Outline: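 Values express reduction in yeast growth under compound treatment, referenced to vehicle-treated cells.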
# [10] = NCI Yeast Anticancer Drug Screen. Data for the sgs1 strain (AID 173);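 further: 0% = growth of vehicle-only control cultures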; settings: S. cerevisiae sgs1 mutant, stronger effect = higher value
# Outline: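 Treat defined-mutant yeast with compound; measure growth; calculate inhibition relative to vehicle-treated cells.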
# [11] = NCI Yeast Anticancer Drug Screen. Data for the mlh1 rad18 strain (AID 175); settings: S. cerevisiae mlh1 rad18 strain growth inhibition, stronger effect = higher value
# Outline: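 Test agents were incubated with a yeast strain of defined genotype (DNA damage repair defect). Inhibition of growth was derived by comparison with vehicle-exposed cultures.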
# [12] = NCI Yeast Anticancer Drug Screen. Data for the rad18 strain (AID 177); settings: S. cerevisiae rad18 mutant growth inhibition, stronger effect = higher value
# Outline: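 A genetically defined yeast mutant impaired in DNA damage repair was treated with test compounds, then its growth was measured against cultures receiving vehicle alone.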
# [13] = NCI Yeast Anticancer Drug Screen. Data for the wt1 strain (AID 149);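 further: 0% = growth of vehicle-treated wt1 cultures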; settings: S. cerevisiae wt1 strain (SPY 50644) growth inhibition, stronger effect = higher value
# Outline: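 Compounds are added to wt1 yeast cultures. Growth is then measured. Inhibition is expressed relative to vehicle-treated controls.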
# [14] = NCI Yeast Anticancer Drug Screen. Data for the rad14 strain (AID 159);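 further: 0% = growth of vehicle-treated control cultures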; settings: S. cerevisiae rad14 strain growth inhibition, stronger effect = higher value
# Outline: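 A mutant yeast strain defective in DNA damage repair is treated with compound; inhibition of its growth is scored against untreated, vehicle-exposed cultures.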
# [15] = NCI Yeast Anticancer Drug Screen. Data for the mlh1 strain (AID 171);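 further: 0% = growth of vehicle-treated control cultures of the same strain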; settings: S. cerevisiae mlh1 strain growth inhibition, stronger effect = higher value
# Outline: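 Steps: expose the defined-mutant yeast strain to compound; expose a parallel culture to vehicle; measure growth; express compound effect as inhibition relative to the vehicle culture.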
# [16] = at 5.0 µM (retest, dose inferred, filed as 0.5)
# [17] = at 50.0 µM (retest, dose inferred, filed as 5.0)
smiles,measurement,setting,value
O=C(CSS(=O)(=O)O)c1ccccc1,growth inhibition,[1]; at 1.2 µM,-4% (inactive)
same,growth inhibition,[1]; at 3.7 µM,-9% (inactive)
same,growth inhibition,[1]; at 11.0 µM,11% (inactive)
same,growth inhibition,[1]; at 33.0 µM,67% (inactive)
same,growth inhibition,[1]; at 100.0 µM,91% (active)
same,growth inhibition,[2]; at 1.2 µM,-1% (inactive)
same,growth inhibition,[2]; at 3.7 µM,-3% (inactive)
same,growth inhibition,[2]; at 11.0 µM,-1% (inactive)
same,growth inhibition,[2]; at 33.0 µM,2% (inactive)
same,growth inhibition,[2]; at 100.0 µM,7% (inactive)
same,growth inhibition,[3]; at 1.2 µM,-1% (inactive)
same,growth inhibition,[3]; at 3.7 µM,-1% (inactive)
same,growth inhibition,[3]; [16],6% (inactive)
same,growth inhibition,[3]; at 11.0 µM,2% (inactive)
same,growth inhibition,[3]; at 33.0 µM,2% (inactive)
same,growth inhibition,[3]; [17],54% (inactive)
same,growth inhibition,[3]; at 50.0 µM,10.8% (inactive)
same,growth inhibition,[3]; at 100.0 µM,16% (inactive)
same,growth inhibition,[4]; at 1.2 µM,-4% (inactive)
same,growth inhibition,[4]; at 3.7 µM,-5% (inactive)
same,growth inhibition,[4]; [16],-15% (inactive)
same,growth inhibition,[4]; at 11.0 µM,0% (inactive)
same,growth inhibition,[4]; at 33.0 µM,9% (inactive)
same,growth inhibition,[4]; [17],-6% (inactive)
same,growth inhibition,[4]; at 50.0 µM,19.9% (inactive)
same,growth inhibition,[4]; at 100.0 µM,24% (inactive)
same,growth inhibition,[5]; [16],-9% (inactive)
same,growth inhibition,[5]; [17],69% (inactive)
same,growth inhibition,[5]; at 50.0 µM,35.3% (inactive)
same,growth inhibition,[6]; at 1.2 µM,-5% (inactive)
same,growth inhibition,[6]; at 3.7 µM,-14% (inactive)
same,growth inhibition,[6]; at 11.0 µM,-11% (inactive)
same,growth inhibition,[6]; at 33.0 µM,2% (inactive)
same,growth inhibition,[6]; at 100.0 µM,28% (inactive)
same,growth inhibition,[7]; [16],6% (inactive)
same,growth inhibition,[7]; [17],15% (inactive)
same,growth inhibition,[7]; at 50.0 µM,18.2% (inactive)
same,growth inhibition,[8]; at 1.2 µM,0% (inactive)
same,growth inhibition,[8]; at 3.7 µM,-5% (inactive)
same,growth inhibition,[8]; [16],-17% (inactive)
same,growth inhibition,[8]; at 11.0 µM,-1% (inactive)
same,growth inhibition,[8]; at 33.0 µM,18% (inactive)
same,growth inhibition,[8]; [17],76% (active)
same,growth inhibition,[8]; at 50.0 µM,34.5% (inactive)
same,growth inhibition,[8]; at 100.0 µM,47% (inactive)
same,growth inhibition,[9]; at 1.2 µM,-2% (inactive)
same,growth inhibition,[9]; at 3.7 µM,-1% (inactive)
same,growth inhibition,[9]; at 11.0 µM,1% (inactive)
same,growth inhibition,[9]; at 33.0 µM,6% (inactive)
same,growth inhibition,[9]; at 100.0 µM,15% (inactive)
same,growth inhibition,[10]; at 1.2 µM,0% (inactive)
same,growth inhibition,[10]; at 3.7 µM,2% (inactive)
same,growth inhibition,[10]; at 11.0 µM,13% (inactive)
same,growth inhibition,[10]; at 33.0 µM,29% (inactive)
same,growth inhibition,[10]; at 100.0 µM,51% (inactive)
same,growth inhibition,[11]; [16],31% (inactive)
same,growth inhibition,[11]; [17],89% (active)
same,growth inhibition,[11]; at 50.0 µM,35% (inactive)
same,growth inhibition,[12]; at 1.2 µM,5% (inactive)
same,growth inhibition,[12]; at 3.7 µM,20% (inactive)
same,growth inhibition,[12]; at 11.0 µM,62% (inactive)
same,growth inhibition,[12]; at 33.0 µM,84% (active)
same,growth inhibition,[12]; at 100.0 µM,89% (active)
CCOc1ccc2ccc3cccnc3c2n1,growth inhibition,[13]; at 1.2 µM,-5% (inactive)
same,growth inhibition,[13]; at 3.7 µM,-2% (inactive)
same,growth inhibition,[13]; at 11.0 µM,2% (inactive)
same,growth inhibition,[13]; at 33.0 µM,18% (inactive)
same,growth inhibition,[13]; at 100.0 µM,48% (inactive)
same,growth inhibition,[3]; at 1.2 µM,-5% (inactive)
same,growth inhibition,[3]; at 3.7 µM,12% (inactive)
same,growth inhibition,[3]; [16],-1% (inactive)
same,growth inhibition,[3]; at 11.0 µM,26% (inactive)
same,growth inhibition,[3]; at 33.0 µM,59% (inactive)
same,growth inhibition,[3]; [17],40% (inactive)
same,growth inhibition,[3]; at 50.0 µM,69% (inactive)
same,growth inhibition,[3]; at 100.0 µM,74% (active)
same,growth inhibition,[4]; at 1.2 µM,-4% (inactive)
same,growth inhibition,[4]; at 3.7 µM,-5% (inactive)
same,growth inhibition,[4]; [16],-3% (inactive)
same,growth inhibition,[4]; at 11.0 µM,8% (inactive)
same,growth inhibition,[4]; at 33.0 µM,13% (inactive)
same,growth inhibition,[4]; [17],28% (inactive)
same,growth inhibition,[4]; at 50.0 µM,47.2% (inactive)
same,growth inhibition,[4]; at 100.0 µM,35% (inactive)
same,growth inhibition,[14]; at 1.2 µM,-4% (inactive)
same,growth inhibition,[14]; at 3.7 µM,4% (inactive)
same,growth inhibition,[14]; at 11.0 µM,-1% (inactive)
same,growth inhibition,[14]; at 33.0 µM,7% (inactive)
same,growth inhibition,[14]; at 100.0 µM,68% (inactive)
same,growth inhibition,[5]; [16],-8% (inactive)
same,growth inhibition,[5]; [17],66% (inactive)
same,growth inhibition,[5]; at 50.0 µM,70.6% (active)
same,growth inhibition,[6]; at 1.2 µM,-18% (inactive)
same,growth inhibition,[6]; at 3.7 µM,-7% (inactive)
same,growth inhibition,[6]; at 11.0 µM,-14% (inactive)
same,growth inhibition,[6]; at 33.0 µM,4% (inactive)
same,growth inhibition,[6]; at 100.0 µM,22% (inactive)
same,growth inhibition,[7]; [16],-33% (inactive)
same,growth inhibition,[7]; [17],-17% (inactive)
same,growth inhibition,[7]; at 50.0 µM,-3.9% (inactive)
same,growth inhibition,[8]; at 1.2 µM,-4% (inactive)
same,growth inhibition,[8]; at 3.7 µM,-3% (inactive)
same,growth inhibition,[8]; [16],-9% (inactive)
same,growth inhibition,[8]; at 11.0 µM,1% (inactive)
same,growth inhibition,[8]; at 33.0 µM,36% (inactive)
same,growth inhibition,[8]; [17],52% (inactive)
same,growth inhibition,[8]; at 50.0 µM,59% (inactive)
same,growth inhibition,[8]; at 100.0 µM,70% (active)
same,growth inhibition,[9]; at 1.2 µM,0% (inactive)
same,growth inhibition,[9]; at 3.7 µM,2% (inactive)
same,growth inhibition,[9]; at 11.0 µM,8% (inactive)
same,growth inhibition,[9]; at 33.0 µM,37% (inactive)
same,growth inhibition,[9]; at 100.0 µM,66% (inactive)
same,growth inhibition,[15]; at 1.2 µM,-3% (inactive)
same,growth inhibition,[15]; at 3.7 µM,-1% (inactive)
same,growth inhibition,[15]; at 11.0 µM,17% (inactive)
same,growth inhibition,[15]; at 33.0 µM,54% (inactive)
same,growth inhibition,[15]; at 100.0 µM,63% (inactive)
same,growth inhibition,[10]; at 1.2 µM,-3% (inactive)
same,growth inhibition,[10]; at 3.7 µM,1% (inactive)
same,growth inhibition,[10]; at 11.0 µM,9% (inactive)
same,growth inhibition,[10]; at 33.0 µM,40% (inactive)
same,growth inhibition,[10]; at 100.0 µM,63% (inactive)
same,growth inhibition,[11]; [16],2% (inactive)
same,growth inhibition,[11]; [17],40% (inactive)
same,growth inhibition,[11]; at 50.0 µM,35% (inactive)
same,growth inhibition,[12]; at 1.2 µM,-3% (inactive)
same,growth inhibition,[12]; at 3.7 µM,8% (inactive)
same,growth inhibition,[12]; at 11.0 µM,23% (inactive)
same,growth inhibition,[12]; at 33.0 µM,60% (inactive)
same,growth inhibition,[12]; at 100.0 µM,72% (active)
COc1cccc2c1C(=O)c1c(O)c3c(c(O)c1C2=O)CC(O)(C(=O)CO)CC3OC1CC(N)C(O)C(C)O1 (stereo not drawn),growth inhibition,[3]; [16],13% (inactive) and 24% (inactive) and 34% (inactive)
same,growth inhibition,[3]; [17],13% (inactive) and 18% (inactive) and 91% (active)
same,growth inhibition,[4]; [16],7% (inactive) and 6% (inactive) and 14% (inactive)
same,growth inhibition,[4]; [17],8% (inactive) and 10% (inactive) and 58% (inactive)
same,growth inhibition,[5]; [16],7% (inactive) and 16% (inactive) and 25% (inactive)
same,growth inhibition,[5]; [17],0% (inactive) and 4% (inactive) and 71% (active)
same,growth inhibition,[7]; [16],2% (inactive) and 8% (inactive) and 23% (inactive)
same,growth inhibition,[7]; [17],1% (inactive) and 4% (inactive) and 53% (inactive)
same,growth inhibition,[8]; [16],10% (inactive) and 15% (inactive) and 18% (inactive)
same,growth inhibition,[8]; [17],13% (inactive) and 16% (inactive) and 76% (active)
same,growth inhibition,[11]; [16],-5% (inactive) and 20% (inactive) and 42% (inactive)
same,growth inhibition,[11]; [17],-1% (inactive) and 3% (inactive) and 94% (active)
